PubChem BioAssay

How the values were obtained:
[1] = test system: Human papillomavirus type 1a protein E7 (residues 44-93); experiment: small molecules binding HPV E7 44-93 – biochemical, small-molecule microarray, residues 44-93, 635 nm fluorescence, primary screen (AID 1108); conditions: fluorescence 635 nm, higher = more signal;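 note: E7 fragment applied at 1 µg/mL in TBST for 1 h at 4 C; score combines spot fluorescence with its signal to noise ratio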
[2] = hepatitis C replication reporter changes, two-sided – Huh7 cells, luciferase reporter, HCV replication inhibitor project, primary screen (AID 1109); conditions: Huh7 HCV replicon luciferase reporter, 48 h; higher = more signal;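 note: huh7 hepatoma cells harbouring a luciferase neomycin HCV replicon reporter; luciferase luminescence as measure of HCV replicon replication; test concentration not given here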
[3] = target: Left-right determination factor 2 (Homo sapiens) (UniProt O00292); experiment: small molecules binding LEFTY2 protein – biochemical, small-molecule microarray, 635 nm fluorescence scan, primary screen (AID 1110); conditions: higher = more signal
[4] = target: Calmodulin-1 (Homo sapiens) (UniProt P0DP23); experiment: small molecules binding calmodulin-1 with EGTA – biochemical, small-molecule microarray, Cy5-labelled CALM1, profiling panel (AID 1111); conditions: Cy5-CALM1 binding fluorescence, higher = more signal;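 note: labelled calmodulin applied in Tris saline Tween buffer holding calcium plus EGTA and DTT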
[5] = target: Calmodulin-1 (Homo sapiens) (UniProt P0DP23); experiment: small molecules binding Ca-loaded calmodulin-1 – biochemical, small-molecule microarray, Cy5-labelled CALM1, plus calcium, artefact control for SMM control-protein annotation, profiling panel (AID 1112); conditions: Cy5-CALM1 binding fluorescence, higher = more signal;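 note: score merges spot fluorescence with signal to noise from triplicate slides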
[6] = probe aWnt5a binding to arrayed compounds – biochemical, biotinylated probe, 635/667 nm fluorescence, primary screen (AID 1113); conditions: small-molecule microarray, higher = more signal;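 note: score merges 667 nm fluorescence intensity with signal-to-noise per printed feature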
[7] = probe aShh binding to arrayed compounds – biochemical, biotinylated probe, 635/667 nm fluorescence, primary screen (AID 1114); conditions: small-molecule microarray, higher = more signal;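 note: probe is biotin-labelled aShh protein from a stem cell growth factor screen; measures binding of labelled protein to compounds printed on the slide; score merges feature fluorescence at 667 nm with signal-to-noise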
[8] = probe aNog binding to arrayed compounds – biochemical, biotinylated probe, 635/667 nm fluorescence, primary screen (AID 1115); conditions: small-molecule microarray, higher = more signal;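 note: probe is biotinylated aNog protein used at 0.15 µg/mL for 1 h at 4 C; z-score combines 667 nm fluorescence of each spot with its signal to noise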
[9] = target: Torsin-1A-interacting protein 1 (Homo sapiens) (UniProt Q5JTV8); experiment: compound microarray binding of lysate hLAP1 – cell lysate, small-molecule microarray, COS7 lysate, 635/667 nm fluorescence, primary screen (AID 1116); conditions: 635 nm fluorescence, higher = more signal
[10] = target: Alpha-bungarotoxin (Bungarus multicinctus) (UniProt P60615); experiment: compounds binding labelled alpha-BTX control protein – biochemical, small-molecule microarray, Alexa647 label, 635/667 nm fluorescence, artefact control for SMM control protein annotation, profiling panel (AID 1117); conditions: alpha-BTX-A647 binding fluorescence, higher = more signal
Sequence of Alpha-bungarotoxin (Bungarus multicinctus) (P60615 whole entry, looked up): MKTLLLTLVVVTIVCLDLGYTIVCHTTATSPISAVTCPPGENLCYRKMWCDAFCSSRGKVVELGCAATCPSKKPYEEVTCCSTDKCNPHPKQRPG

Sequence of Left-right determination factor 2 (Homo sapiens) (O00292 whole entry, looked up): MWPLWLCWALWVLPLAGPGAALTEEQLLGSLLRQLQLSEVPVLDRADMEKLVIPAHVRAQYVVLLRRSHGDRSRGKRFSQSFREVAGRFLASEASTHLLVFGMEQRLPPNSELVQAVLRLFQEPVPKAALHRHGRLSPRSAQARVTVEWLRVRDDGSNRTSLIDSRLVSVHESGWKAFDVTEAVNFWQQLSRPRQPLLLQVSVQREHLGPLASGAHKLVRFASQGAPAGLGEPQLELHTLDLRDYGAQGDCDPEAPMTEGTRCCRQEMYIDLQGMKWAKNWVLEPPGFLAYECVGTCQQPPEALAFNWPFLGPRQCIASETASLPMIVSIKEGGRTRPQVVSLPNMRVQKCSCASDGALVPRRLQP
Sequence of Torsin-1A-interacting protein 1 (Homo sapiens) (Q5JTV8 whole entry, looked up): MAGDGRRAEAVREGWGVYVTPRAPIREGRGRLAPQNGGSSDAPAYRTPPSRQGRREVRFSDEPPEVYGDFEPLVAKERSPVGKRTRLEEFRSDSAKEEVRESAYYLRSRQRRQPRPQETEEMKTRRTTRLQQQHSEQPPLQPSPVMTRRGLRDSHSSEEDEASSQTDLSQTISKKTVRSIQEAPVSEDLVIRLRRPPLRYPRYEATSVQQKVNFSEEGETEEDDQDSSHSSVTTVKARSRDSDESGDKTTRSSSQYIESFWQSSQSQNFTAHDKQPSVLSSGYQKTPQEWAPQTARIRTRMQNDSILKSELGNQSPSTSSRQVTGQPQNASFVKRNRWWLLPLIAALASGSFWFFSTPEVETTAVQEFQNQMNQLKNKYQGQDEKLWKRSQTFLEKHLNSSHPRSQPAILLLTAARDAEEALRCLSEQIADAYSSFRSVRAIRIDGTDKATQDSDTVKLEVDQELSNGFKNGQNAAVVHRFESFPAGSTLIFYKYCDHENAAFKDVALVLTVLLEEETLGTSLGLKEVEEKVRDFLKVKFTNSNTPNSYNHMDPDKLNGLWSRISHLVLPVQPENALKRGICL

SMILES	composite z-score [1]	z-score [2]	composite z-score [3]	composite z-score [4]	composite z-score [5]	composite z-score [6]	composite z-score [7]	composite z-score [8]	composite z-score [9]	composite z-score [10]
COCC1C2CC[C@H]3C(OCc4ccc(F)cc4C(F)(F)F)OC[C@]4(C)[C@H]3C2=C(CN4C(=O)OC(C)(C)C)[C@H](C)C1COC (stereo not given in full)	1.37	-0.386	-0.13	2.61	1.37	0.0017	0.177	2.19	1.56	0.9
C=C(CCCC)C(=O)CC[C@@H](OC(=O)c1ccccc1-c1ccccc1C(=O)O)c1ccc(CO)o1	0.776	-0.705	0.584	-0.213	-0.483	-0.0478	0.108	-0.266	1.23	-0.146
CN1C(=O)C2C=CC(C(O)C(C)(C)C)N(Nc3ccccc3)C2C1=O (stereo not given)	-0.911	0.813	-0.428	-0.0143	-0.395	-0.0405	-0.24	0.779	-0.0378	0.531
CCN(CC)c1ccc(N2CC=CC34O[C@@H]5C=CCOC(=O)[C@@H]5[C@H]3C(=O)N(CCCCCO)[C@@H]4C2=O)cc1 (stereo not given in full)	0.221	-0.323	-0.938	-0.385	-0.0559	0.195	0.147	0.277	0.975	-1.28
C=C(CCCC)/C(=C/C[C@H](OC(C)=O)c1ccc(CO)o1)c1cc(C(=O)OC)ccc1OC	1.4	-1.58	0.305	0.184	-0.592	-0.101	0.0639	0.116	0.599	1.44
Cc1cccc(/C=C/C=O)c1	0.63	0.33	-0.478	0.613	0.207	-0.0944	-0.214	-0.104	-0.476	0.549
CC(=O)NCCCC[C@@H]1NC(=O)[C@@H]2C[C@H](C(=O)NCc3ccc(F)cc3)[C@H](c3ccc(O)cc3)N2C1=O	0.0999	-0.673	0.591	0.0633	-0.72	-0.103	0.785	-0.314	0.362	0.346
NC(=O)[C@@]1(CCS(=O)(=O)c2ccccc2)N=C(c2ccc(OCCCO)cc2)O[C@H]1c1ccccc1	1.49	-2.05	-0.38	1.37	0.699	0.0845	0.396	1.28	1.89	1.42
O=c1cccc(-c2ccccc2)o1	-0.815	-0.144	-0.491	-0.604	-0.108	-0.0863	0.0141	-0.295	-0.0971	-0.0278
C=C(CCCC)C(=O)CC[C@H](OC(C)=O)c1ccc(CO)o1	0.478	-0.72	-0.0361	-0.933	-1.06	-0.0182	0.13	-0.196	1.43	-0.28
CCCCCCC#C[Si](O[C@H](c1ccccc1)c1cn([C@H](C)c2ccccc2)nn1)(C(C)C)C(C)C	0.444	-1.57	0.434	-0.193	-0.455	0.0317	-0.138	-0.139	-0.0802	-0.0777
C=CCOC(=O)[C@@H]1[C@H]2C(=O)O[C@H](c3ccccc3)[C@H](c3ccccc3)N2[C@H](c2ccc(OCCOC(=O)[C@H]3C[C@H]4C(=O)N[C@@H](Cc5ccccc5)C(=O)N4[C@H]3c3ccc(O)cc3)cc2)[C@@]12C(=O)Nc1ccc(I)cc12	1.06	-2.78	0.866	-0.0584	-1.26	-0.135	0.302	0.116	1.03	1.66
O=C(NCC(O)CO)[C@]1(CCS(=O)(=O)c2ccccc2)N=C(c2ccc(OCCCO)cc2)O[C@@H]1c1ccccc1 (stereo not given in full)	0.556	-0.326	-0.805	1.99	1.48	-0.0846	0.0756	1.12	2.69	2.41
C[n+]1ccc2ccc(O)cc2c1	0.642	-0.337	0.92	-0.825	-1.61	-0.124	-0.0804	-0.323	1.62	0.273
CCN(CC)c1ccc(N2CC=CC34O[C@@H]5/C=C\CCC(C)OC(=O)C5[C@H]3C(=O)N(CCCCCCO)[C@@H]4C2=O)cc1 (stereo not given in full)	-0.27	-0.693	-0.694	-0.423	-0.304	-0.13	-0.223	-0.16	0.891	-1.04
O=C1OCC=C[C@H]2OC34C=CCN(c5ccc(Cl)cc5)C(=O)[C@H]3N(CCCO)C(=O)[C@@H]4[C@@H]12 (stereo not given in full)	-0.0068	-0.483	-0.59	-0.268	0.954	-0.15	-0.0769	-0.345	-0.0862	-0.43
Cc1cc(C)c(C(O)C2C=CC3C(=O)NC(=O)C3N2Nc2ccccn2)c(C)c1 (stereo not given)	1.22	0.544	-0.318	0.62	0.153	-0.0596	0.0469	1.63	0.849	0.0525

SMILES	composite z-score [1]	z-score [2]	composite z-score [3]	composite z-score [4]	composite z-score [5]	composite z-score [6]	composite z-score [7]	composite z-score [8]	composite z-score [9]	composite z-score [10]
CN(C)CCCCCCNC(=O)[C@@H]1C[C@@H]2C(=O)N[C@@H](Cc3ccccc3)C(=O)N2[C@@H]1c1cccc(OCCO)c1	1.39	1.73	0.637	-0.345	-0.287	-0.0472	0.0756	0.109	1.93	2.64
CC(C)C(O)C1C=CC2C(=O)N(C)C(=O)C2N1N1CCCCC1 (stereo not given)	0.471	0.279	0.223	0.372	-0.387	-0.0462	0.0723	0.693	0.815	0.502
C=CCN1Cc2ccccc2C[C@]2(N=C(c3ccc(OCCCO)cc3)O[C@@H]2c2ccccc2)C1=O	1.18	-2.51	0.915	0.054	-0.83	-0.006	-0.0119	0.838	2.68	1.03
COCCCNC(=O)[C@@]1(Sc2ccc(C)cc2)CC(=O)N(Cc2ccccc2)[C@@H]1c1ccc(CO)cc1	0.0655	-1.29	-0.993	-0.488	-0.58	-0.0221	-0.0324	0.336	-0.36	-0.941
O=C1OCC=C[C@H]2OC34C=CCN(CCN5CCOCC5)C(=O)[C@H]3N(CCCCCCO)C(=O)[C@@H]4[C@@H]12 (stereo not given in full)	-0.139	-0.413	-0.207	-0.238	-0.695	-0.176	-0.0904	0.0395	1.37	0.0977
CCOC(=O)C[C@H]1[C@H](OC(=O)c2cc3ccccc3oc2=O)[C@@H](NC(=O)c2ccc3ccccc3c2)c2cc(OCCCO)ccc2N1C(=O)c1ccccc1	1.39	-0.593	0.129	-0.0786	-0.337	-0.12	0.214	-0.0863	0.739	0.43
COc1cc(CO)cc(I)c1O[C@H]1C=C(C(=O)NCCO)C[C@@H](N(CCc2cccc(F)c2)C(=O)CCC2CCCC2)[C@@H]1O	1.43	-4.65	0.195	2.15	2.16	0.277	0.0952	-0.144	2.99	-0.242
CC1CC/C=C\[C@H]2OC34C=CCN(CCN5CCOCC5)C(=O)[C@H]3N(CCCCCO)C(=O)[C@@H]4C2C(=O)O1 (stereo not given in full)	-1.78	0.824	0.0111	-1.87	-1.59	-0.224	-0.0769	-0.321	-0.595	-1.06
CC(C)(C)OC(=O)CC[C@@]1(C(=O)N2CCOCC2)N=C(c2ccc(OCCCO)cc2)O[C@@H]1c1ccccc1N=[N+]=[N-]	1.48	0.623	0.395	1.56	0.642	0.115	0.558	0.45	1.6	2.41
O=C1C2C=CC(C(O)c3ccccn3)N(Nc3ccccc3F)C2C(=O)N1c1ccccc1 (stereo not given)	0.642	0.426	0.0355	-0.116	-0.332	-0.0685	0.0278	-0.216	0.0065	0.231
Cc1ccc(N2C(=O)c3ccccc3[C@@H](C(=O)NC(C)C)[C@@H]2c2ccc(CO)cc2)nc1	-0.191	-0.301	0.0413	-0.973	-0.754	0.0101	-0.291	-0.493	2.09	-0.719
C=CCNC(=O)[C@@H]1[C@H]2C(=O)O[C@H](c3ccccc3)[C@H](c3ccccc3)N2[C@H](c2ccccc2OCCO)[C@@]12C(=O)N(C(=O)OCCOC)c1ccc(C#CCC(C(=O)OC)C(=O)OC)cc12	1.12	-2.59	1.47	2.23	1.01	0.826	2.18	2.79	2.74	3.06
C=CCC(OC(C)=O)[C@@H]1[C@@H](N(Cc2cc3ccccc3o2)C(=O)c2cccc3ccccc23)c2cc(OCCCO)ccc2N1C(=O)Cc1ccc(OC)cc1 (stereo not given in full)	-0.0348	-0.431	0.443	-0.158	0.344	-0.0816	-0.0146	0.328	0.153	0.608
COCCOC(=O)N1C(=O)[C@@]2(c3cc(C#CC4=CCCCC4)ccc31)[C@H](c1ccc(OCCO)cc1)N1[C@H](c3ccccc3)[C@H](c3ccccc3)OC(=O)[C@H]1[C@@H]2C(=O)Nc1nc2ccccc2s1	1.23	-1.87	0.172	1.57	-0.386	-0.001	0.275	-0.45	0.993	0.656
COCCOC(=O)N1C(=O)[C@@]2(c3cc(C#Cc4ccc(OC)cc4)ccc31)[C@H](c1ccc(O)cc1)N1[C@H](c3ccccc3)[C@H](c3ccccc3)OC(=O)[C@H]1[C@@H]2C(=O)N1CCN(c2ncccn2)CC1	1.37	-1.05	0.224	0.966	0.361	-0.0846	-0.441	-0.124	0.596	0.829
O=C1O[C@H](c2ccccc2)[C@H](c2ccccc2)N2[C@H]1[C@@H](C(=O)NC[C@H](O)c1ccccc1)[C@]1(C(=O)Nc3ccc(C#CC4(O)CCCCCC4)cc31)[C@H]2c1ccccc1OCCO	1.36	-3.12	-0.0569	0.9	0.26	-0.145	0.147	0.52	0.791	0.837
CCCNC(=O)[C@@]1(c2ccc([N+](=O)[O-])cc2)CC(=O)N(CC23CC4CC(CC(C4)C2)C3)[C@@H]1c1ccc(CO)cc1I	0.0836	-3.32	0.152	0.838	0.94	-0.0303	0.166	0.431	-0.421	0.695
